Test results from PubChem BioAssay.
The source made the active and inactive calls. Unless noted, no rule for the calls is given here.

Tests used:
[1] = A549 cell viability effects, profiling panel, calcein-AM fluorescence, 48 h, basal (AID 1162); settings: higher = more signal; also: test concentration not given here
[2] = adipocyte viability effects, profiling panel, cell-based, 3T3-L1 adipocytes, calcein-AM fluorescence, 48 h, basal (AID 1163); settings: 3T3-L1 adipocytes viability, higher = more signal; also: test concentration not given here
[3] = HepG2 cell viability effects, profiling panel, calcein-AM fluorescence, 48 h, basal (AID 1164); settings: higher = more signal; also: test concentration not given here
[4] = MM1S cell viability effects, profiling panel, calcein-AM fluorescence, 48 h, basal (AID 1165); settings: higher = more signal;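 also: viability of MM1S multiple myeloma cells under basal unstimulated conditions; test concentration not given here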
[5] = basal RPMI8226 viability, no added stimulus, profiling panel, cell-based, calcein-AM fluorescence, 48 h, PK04 Diversity Set (AID 1166); settings: RPMI8226 myeloma viability, higher = more signal;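 also: cells grown under basal conditions without added stimulus; test concentration not given here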
[6] = basal HepG2 mitochondrial membrane potential changes, profiling panel, cell-based, JC-1 fluorescence, 24 h, 100 nL compound (AID 1167); settings: higher = more signal; also: test concentration not given here
[7] = basal 3T3-L1 adipocyte mitochondrial potential changes, profiling panel, cell-based, JC-1 fluorescence, 3T3-L1 adipocytes, 24 h, 100 nL compound (AID 1168); settings: JC-1 mitochondrial fluorescence, higher = more signal, called active from +8 up or from −8 down; also: test concentration not given here
[8] = basal RPMI8226 mitochondrial membrane potential changes, profiling panel, cell-based, JC-1 fluorescence, 24 h, 100 nL compound (AID 1169); settings: RPMI8226 myeloma, JC-1 mitochondrial potential fluorescence, higher = more signal; also: test concentration not given here
[9] = basal MM1S mitochondrial membrane potential changes, profiling panel, cell-based, JC-1 fluorescence, 24 h, 100 nL compound (AID 1170); settings: higher = more signal; also: test concentration not given here
[10] = A549 lung cancer cell viability effects, profiling panel, resazurin fluorescence, 24 h, PK04 Diversity Set (AID 1171); settings: higher = more signal, called active from +8 up or from −8 down; also: test concentration not given here
[11] = HepG2 liver cancer cell viability effects, profiling panel, resazurin fluorescence, 24 h, PK04 Diversity Set (AID 1172); settings: higher = more signal; also: test concentration not given here
[12] = basal S. cerevisiae growth modulation, no modifier, primary screen, OD600, strain BY4716, 24 h, basal condition (AID 1173); settings: OD600, 24 h, higher = more signal, called active from +8 up or from −8 down
[13] = MM1S myeloma cell viability, profiling panel, resazurin fluorescence, basal, 24 h, PK04 Diversity Set (AID 1174); settings: higher = more signal, called active from +8 up or from −8 down;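 also: MM1S multiple myeloma cell line; test concentration not given here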
[14] = target: Dihydroorotate dehydrogenase (quinone), mitochondrial (Plasmodium falciparum (isolate 3D7)) (UniProt Q08210); assay: PfDHODH enzyme inhibitors, primary screen, biochemical, C-terminal His tag, absorbance 600 nm (AID 1175); settings: DCIP absorbance 600 nm, higher = more signal, called active from +8 up or from −8 down;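 also: recombinant parasite enzyme with a five histidine tag at its C terminus; test concentration not given here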
Sequence of Dihydroorotate dehydrogenase (quinone), mitochondrial (Plasmodium falciparum (isolate 3D7)) (Q08210 whole entry, looked up): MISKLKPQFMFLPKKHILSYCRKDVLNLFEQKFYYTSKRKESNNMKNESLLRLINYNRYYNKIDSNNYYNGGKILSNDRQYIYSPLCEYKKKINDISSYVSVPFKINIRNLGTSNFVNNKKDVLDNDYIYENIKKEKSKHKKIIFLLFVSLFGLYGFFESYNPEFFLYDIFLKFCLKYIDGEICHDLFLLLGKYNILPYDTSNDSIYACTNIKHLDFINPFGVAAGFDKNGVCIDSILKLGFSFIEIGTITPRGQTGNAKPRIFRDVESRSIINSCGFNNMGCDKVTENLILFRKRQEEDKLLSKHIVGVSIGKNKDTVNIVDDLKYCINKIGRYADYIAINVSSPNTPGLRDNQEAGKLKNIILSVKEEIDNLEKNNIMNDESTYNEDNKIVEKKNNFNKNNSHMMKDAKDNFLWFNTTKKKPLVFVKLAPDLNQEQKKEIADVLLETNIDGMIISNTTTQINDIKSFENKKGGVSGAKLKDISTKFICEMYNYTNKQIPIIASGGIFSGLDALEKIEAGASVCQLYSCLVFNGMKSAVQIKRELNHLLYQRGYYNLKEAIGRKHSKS

[15] = P. aeruginosa biofilm formation inhibitors, primary screen, strain PAO1, LB-PBS medium, absorbance 600 nm (AID 1176); also: test concentration not given here; settings: P. aeruginosa PAO1 growth/biofilm, A600, 12 h; higher = more signal
[16] = S. cerevisiae RM11-1a growth modifiers, primary screen, strain RM11-1a, OD600, basal, 24 h (AID 1177); settings: OD600, 24 h, higher = more signal, called active from +8 up or from −8 down;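 also: cultures grown under basal conditions with no added stressor; test concentration not given here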
[17] = E. coli acrAB mutant growth effects, primary screen, E. coli filamentation inducers, strain DRC39, OD650, 24 h (AID 1178); settings: higher = more signal, called active from +8 up or from −8 down;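 also: growth measured as culture turbidity by optical density at 650 nm; test concentration not given here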
[18] = E. coli acrAB mutant growth effects, primary screen, E. coli filamentation inducers, strain DRC39, OD650, 48 h (AID 1179);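 also: screen aims at cell division blockers that make cells filament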; settings: E. coli DRC39 delta-acrAB growth, higher = more signal, called active from +8 up or from −8 down
[19] = RPMI8226 myeloma cell viability, profiling panel, resazurin fluorescence, basal, 24 h, PK04 Diversity Set (AID 1180); settings: higher = more signal;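 also: RPMI8826 multiple myeloma cell line at 5000 cells per well; test concentration not given here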
[20] = target: E3 ubiquitin-protein ligase XIAP (Homo sapiens) (UniProt P98170); assay: XIAP binders, primary screen, biophysical, small-molecule microarray, fluorescence 635 nm (AID 1181); settings: small-molecule microarray binding, higher = more signal;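 also: score merges 667 nm emission and signal to noise over triplicate slides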
Sequence of E3 ubiquitin-protein ligase XIAP (Homo sapiens) (P98170 whole entry, looked up): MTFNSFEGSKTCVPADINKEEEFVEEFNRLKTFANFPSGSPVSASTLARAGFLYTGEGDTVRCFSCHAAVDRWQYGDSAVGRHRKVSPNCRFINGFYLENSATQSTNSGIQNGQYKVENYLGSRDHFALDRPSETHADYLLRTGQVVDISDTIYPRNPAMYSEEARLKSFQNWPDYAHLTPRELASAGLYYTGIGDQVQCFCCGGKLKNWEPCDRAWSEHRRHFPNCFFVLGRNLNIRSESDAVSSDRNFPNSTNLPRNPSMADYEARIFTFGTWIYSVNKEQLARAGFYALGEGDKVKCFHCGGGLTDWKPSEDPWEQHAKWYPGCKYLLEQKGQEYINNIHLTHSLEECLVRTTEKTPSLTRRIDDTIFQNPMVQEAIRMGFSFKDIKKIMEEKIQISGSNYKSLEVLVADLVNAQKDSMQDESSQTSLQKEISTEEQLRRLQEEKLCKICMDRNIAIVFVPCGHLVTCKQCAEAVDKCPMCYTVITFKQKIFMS

Compound	z-score [1]	z-score [2]	z-score [3]	z-score [4]	z-score [5]	z-score [6]	z-score [7]	z-score [8]	z-score [9]	z-score [10]	z-score [11]	z-score [12]	z-score [13]	composite z-score [14]	z-score [15]	z-score [16]	z-score [17]	z-score [18]	z-score [19]	composite z-score [20]
C[C@]12C(=O)N(CCCO)[C@@H]3C(=O)N(c4ccc(Cl)cc4)CC=CC31O[C@@H]1/C=C\CCCOC(=O)C12 (stereo not given in full)	0.348	0.922	-0.114	0.14	-0.191	-0.665	-1.25 (inactive)	-0.0538	1.18	-0.0576 (inactive)	-0.468	-0.0146 (inactive)	-0.291 (inactive)	0.0021 (inactive)	-0.553 (inactive)	-0.965 (inactive)	-0.477 (inactive)	-0.464 (inactive)	-0.217	0.734
COCCCNC(=O)[C@@]1(C)c2ccccc2C(=O)N(c2ccc(C)cn2)[C@H]1c1ccc(CO)cc1	-0.255	-1.13	-0.956	-0.0048	-0.857	-0.587	0.285 (inactive)	0.054	-0.295	0.999 (inactive)	0.361	-0.156 (inactive)	-0.321 (inactive)	0.0772 (inactive)	0.112 (inactive)	-0.795 (inactive)	-0.0985 (inactive)	-0.087 (inactive)	0.157	0.286
COc1ccc([Si](C)(C)[C@H]2[C@H](CCO)O[C@@]3(C(=O)N(Cc4cccc(N5CCOC5=O)c4)c4ccccc43)[C@@H]2C)cc1	-0.162	-0.824	-0.925	-2.43	-3.25	-0.0995	2.01 (inactive)	-1.09	-1.79	-2.22 (inactive)	-1.55	1.34 (inactive)	-4.67 (inactive)	-0.287 (inactive)	2 (inactive)	4.7 (inactive)	0.803 (inactive)	0.113 (inactive)	-3.21	-0.0755
COc1ccc(C#Cc2ccc3c(c2)[C@]2(C(=O)N3)[C@H](C(N)=O)[C@H]3C(=O)O[C@H](c4ccccc4)[C@H](c4ccccc4)N3[C@@H]2c2ccc(O)cc2)cc1	-0.765	0.13	-4.5	-3.29	-4.56	-3.11	0.283 (inactive)	-1.1	-2.28	-1.05 (inactive)	-0.295	-0.299 (inactive)	-4.88 (inactive)	0.817 (inactive)	1.41 (inactive)	1.68 (inactive)	0.666 (inactive)	0.714 (inactive)	-6.43	0.0031
CC(=O)NCCCC[C@@H]1NC(=O)[C@H]2C[C@@H](C(=O)NCCCCCN)[C@@H](c3cccc(OCCO)c3)N2C1=O	-0.0064	0.352	0.491	0.701	0.948	0.0469	0.408 (inactive)	-0.38	0.155	1.1 (inactive)	0.382	-1.74 (inactive)	1.18 (inactive)	-0.613 (inactive)	0.0904 (inactive)	-1.1 (inactive)	1.03 (inactive)	1.24 (inactive)	1.5	-0.02
NC(=O)NCC#Cc1ccc2c(c1)[C@]1(C(=O)N2)[C@H](c2ccc(O)cc2)N2[C@H](c3ccccc3)[C@H](c3ccccc3)OC(=O)[C@H]2[C@@H]1C(=O)NC[C@H](O)c1ccccc1	0.544	0.192	-0.0875	-0.106	0.0231	0.163	-0.0491 (inactive)	-0.888	0.481	0.716 (inactive)	0.22	-0.683 (inactive)	0.953 (inactive)	-0.494 (inactive)	-0.136 (inactive)	-0.0444 (inactive)	0.203 (inactive)	0.841 (inactive)	0.82	0.045
CCCC=C(CCC)[C@@H](NS(=O)(=O)c1cccc2cccnc12)c1ccc(C(=O)OC)cc1	-1.76	-0.0806	-1.38	0.131	-0.0956	-1.52	-0.553 (inactive)	0.907	-1.13	0.174 (inactive)	0.582	1.35 (inactive)	0.058 (inactive)	-0.0345 (inactive)	0.371 (inactive)	1.04 (inactive)	0.134 (inactive)	-0.754 (inactive)	0.0013	0.67
COC(=O)C(CC#Cc1ccc2c(c1)[C@]1(C(=O)N2)[C@H](C(=O)N2CCc3cc(OC)c(OC)cc3C2)[C@H]2C(=O)O[C@H](c3ccccc3)[C@H](c3ccccc3)N2[C@@H]1c1ccc(OCCO)cc1)C(=O)OC	0.968	-0.204	1.63	0.783	0.678	-2.03	0.375 (inactive)	-0.678	-1.49	0.21 (inactive)	-0.0956	2.36 (inactive)	-0.229 (inactive)	-6.24 (inactive)	3.55 (inactive)	4.29 (inactive)	-0.538 (inactive)	0.704 (inactive)	-0.0688	0.23
O=C(O)[C@@]1(Cc2ccccc2)COC(c2ccc(OCCCO)cc2)=N1	-0.297	0.139	0.0851	-0.108	0.21	-0.519	-0.0997 (inactive)	0.478	0.0336	0.542 (inactive)	0.0838	1.02 (inactive)	0.296 (inactive)	1.75 (inactive)	0.274 (inactive)	1.4 (inactive)	1.58 (inactive)	0.466 (inactive)	0.318	0.33
CN(C)CCCC[C@@H]1NC(=O)[C@H]2C[C@@H](C(=O)NCCCCCCNC(=O)CS)[C@@H](c3ccc(O)cc3)N2C1=O	-0.877	0.0215	-1.35	-0.245	-1.02	-1.45	-0.715 (inactive)	0.683	0.441	-0.415 (inactive)	0.183	-0.213 (inactive)	-0.614 (inactive)	-0.368 (inactive)	0.022 (inactive)	-0.48 (inactive)	0.0961 (inactive)	-0.509 (inactive)	-0.892	-0.0749
CC1CC/C=C\[C@H]2OC34C=CCN(c5ccc(Cl)cc5)C(=O)[C@H]3N(C(CO)C(C)C)C(=O)[C@]4(C)C2C(=O)O1 (stereo not given in full)	0.109	-1.06	0.453	0.955	-0.105	-0.174	-0.21 (inactive)	-0.362	0.00224	-0.392 (inactive)	-0.328	-0.432 (inactive)	0.0849 (inactive)	-2.37 (inactive)	0.109 (inactive)	-0.245 (inactive)	-0.163 (inactive)	0.129 (inactive)	0.399	0.0808
COc1ccccc1CN1C(=O)c2ccccc2[C@@]2(Cc3ccccc3N(C3CC3)C2=O)[C@@H]1c1ccc(CO)cc1	0.0264	0.358	0.43	-1.6	-0.96	-0.774	-0.607 (inactive)	0.213	0.361	0.375 (inactive)	0.409	0.162 (inactive)	-0.319 (inactive)	-6.76 (inactive)	-0.255 (inactive)	-0.522 (inactive)	-0.473 (inactive)	-0.694 (inactive)	-0.343	-0.232
CCCCC(=C=CC[C@H](O)c1cccc(OCCO)c1)C[C@H](O)COCc1ccccc1	0.803	0.403	0.0132	-1.06	-0.63	0.214	0.254 (inactive)	0.746	-0.378	1.4 (inactive)	1.38	-0.919 (inactive)	0.202 (inactive)	-1.06 (inactive)	0.342 (inactive)	0.178 (inactive)	0.525 (inactive)	0.122 (inactive)	0.774	-0.165
COCC1=C([C@H](O)CCc2ccccc2)[C@H](CO)[C@@H]2C(=O)N(C)C(=O)[C@@H]2C1	0.803	-0.473	0.693	0.347	-0.243	0.618	-0.368 (inactive)	0.442	0.341	-0.515 (inactive)	-0.548	-1.66 (inactive)	0.244 (inactive)	-0.0291 (inactive)	0.908 (inactive)	0.1 (inactive)	2.16 (inactive)	1.65 (inactive)	0.544	-0.353
CCN(CC)c1ccc(N2CC=CC34O[C@@H]5/C=C\CCCOC(=O)C5[C@H]3C(=O)N(CCCCCCO)[C@@H]4C2=O)cc1 (stereo not given in full)	0.626	0.554	1.24	0.0885	0.0026	1.09	0.587 (inactive)	-0.25	0.0342	0.0444 (inactive)	-0.574	-1.14 (inactive)	0.93 (inactive)	-2.09 (inactive)	-0.869 (inactive)	-1.78 (inactive)	0.318 (inactive)	0.901 (inactive)	0.79	-0.083
COCCCNC(=O)[C@@]1(Cc2ccccc2N=[N+]=[N-])N=C(c2ccc(OCCCO)cc2)O[C@H]1c1ccccc1CN=[N+]=[N-]	-0.603	1.66	-0.456	-1.72	-3.93	3.03	0.557 (inactive)	-1.21	-0.593	-1.92 (inactive)	-0.859	-0.255 (inactive)	-1.2 (inactive)	0.283 (inactive)	1.72 (inactive)	0.154 (inactive)	2.63 (inactive)	0.575 (inactive)	-2.25	-0.183
C=CCC(OC(C)=O)[C@@H]1[C@@H](N(Cc2cccc3ccccc23)C(=O)Cc2ccc(F)cc2)c2cc(OCCCO)ccc2N1C(=O)Cc1ccc(OC)cc1 (stereo not given in full)	1.34	1.88	0.99	0.827	0.762	2.26	0.527 (inactive)	0.183	-0.0319	0.641 (inactive)	0.303	-1.61 (inactive)	0.738 (inactive)	-0.83 (inactive)	-0.206 (inactive)	-1.16 (inactive)	0.248 (inactive)	0.927 (inactive)	1.01	-0.01
